Measured values published in PubChem BioAssay (Tox21).
Values joined by “and” are separate entries in the source; they are usually repeats but may differ in a detail not shown here. Equal entries are not always repeated. Inconclusive results are not listed. More than one record can exist for a structure, and the calls need not agree. Active and inactive are the calls of the source. The call rests on the fitted dose curve; in most records, active means well fitted curve in the direction sought with a large enough effect in the repeat runs; inconclusive means weak or mixed curves; inactive means no such curve, though single readings can be large; an effect the other way counts as inactive or inconclusive.

How the values were obtained:
[1] = biological target: Cytochrome P450 2D6 (Homo sapiens) (UniProt P10635); assay: Cytochrome P450 Family 2 Subfamily D Member 6 (CYP2D6) small molecule antagonists: luciferase reporter qHTS assay (AID 1671196); further: nearly all actives have a fitted effect of over 50% in size; further: potency means the concentration at half of the fitted maximal effect; on activity change, negative = inhibition: series mostly up to about 120 µM
Cytochrome P450 2D6 (Homo sapiens), sequence (P10635 whole entry, looked up): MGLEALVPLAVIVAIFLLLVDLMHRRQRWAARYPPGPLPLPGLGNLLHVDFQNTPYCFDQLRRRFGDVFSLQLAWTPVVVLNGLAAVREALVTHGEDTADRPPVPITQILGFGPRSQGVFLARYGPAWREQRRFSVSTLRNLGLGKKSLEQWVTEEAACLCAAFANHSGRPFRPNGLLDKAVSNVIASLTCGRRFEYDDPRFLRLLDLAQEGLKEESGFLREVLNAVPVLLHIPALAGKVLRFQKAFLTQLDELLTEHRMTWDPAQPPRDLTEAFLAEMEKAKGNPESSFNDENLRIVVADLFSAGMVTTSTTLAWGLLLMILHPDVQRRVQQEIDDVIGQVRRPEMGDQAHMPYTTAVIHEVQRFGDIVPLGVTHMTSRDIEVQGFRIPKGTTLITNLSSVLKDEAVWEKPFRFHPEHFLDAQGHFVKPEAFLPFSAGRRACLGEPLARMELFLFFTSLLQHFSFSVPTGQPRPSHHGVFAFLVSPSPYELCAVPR
In short: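 Enzyme and proluciferin substrate were first combined with test chemical for 10 min at room temperature. Adding NADPH regeneration solution started a 1 h reaction, stopped with luciferin detection reagent and read by luminescence 20 min later.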

[2] = biological target: Cytochrome P450 2C19 (Homo sapiens) (UniProt P33261); assay: Cytochrome P450 Family 2 Subfamily C Member 19 (CYP2C19) small molecule antagonists: luciferase reporter qHTS assay (AID 1671197); further: nearly all actives have a fitted effect of over 65% in size; further: potency means the concentration at half of the fitted maximal effect; on activity change, negative = inhibition: series mostly up to about 120 µM
Cytochrome P450 2C19 (Homo sapiens), sequence (P33261 whole entry, looked up): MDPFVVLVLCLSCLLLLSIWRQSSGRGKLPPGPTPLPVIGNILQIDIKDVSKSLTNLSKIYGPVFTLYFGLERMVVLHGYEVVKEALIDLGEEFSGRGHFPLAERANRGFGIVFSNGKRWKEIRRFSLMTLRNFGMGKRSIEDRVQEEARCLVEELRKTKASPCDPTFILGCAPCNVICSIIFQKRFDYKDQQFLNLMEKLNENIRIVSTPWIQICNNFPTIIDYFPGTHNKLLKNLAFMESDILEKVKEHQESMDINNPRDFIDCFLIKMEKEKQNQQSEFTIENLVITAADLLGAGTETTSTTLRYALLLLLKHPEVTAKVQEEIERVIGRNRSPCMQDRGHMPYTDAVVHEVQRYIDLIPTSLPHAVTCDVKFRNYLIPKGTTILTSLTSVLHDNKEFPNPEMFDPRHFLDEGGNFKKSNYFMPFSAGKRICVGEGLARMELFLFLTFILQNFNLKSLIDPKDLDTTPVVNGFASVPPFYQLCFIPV
In short: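 Relative luminescence units recorded 20 min after the detection reagent stopped a 1 h, 37C CYP2C19 reaction on proluciferin substrate, which was started by NADPH regeneration following 10 min room-temperature compound preincubation; ketoconazole positive control.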

[3] = biological target: Cytochrome P450 2C9 (Homo sapiens) (UniProt P11712); assay: Cytochrome P450 Family 2 Subfamily C Member 9 (CYP2C9) small molecule antagonists: luciferase reporter qHTS assay (AID 1671198); further: nearly all actives have a fitted effect of over 50% in size; further: potency means the concentration at half of the fitted maximal effect; on activity change, negative = inhibition: series mostly up to about 120 µM
Cytochrome P450 2C9 (Homo sapiens), sequence (P11712 whole entry, looked up): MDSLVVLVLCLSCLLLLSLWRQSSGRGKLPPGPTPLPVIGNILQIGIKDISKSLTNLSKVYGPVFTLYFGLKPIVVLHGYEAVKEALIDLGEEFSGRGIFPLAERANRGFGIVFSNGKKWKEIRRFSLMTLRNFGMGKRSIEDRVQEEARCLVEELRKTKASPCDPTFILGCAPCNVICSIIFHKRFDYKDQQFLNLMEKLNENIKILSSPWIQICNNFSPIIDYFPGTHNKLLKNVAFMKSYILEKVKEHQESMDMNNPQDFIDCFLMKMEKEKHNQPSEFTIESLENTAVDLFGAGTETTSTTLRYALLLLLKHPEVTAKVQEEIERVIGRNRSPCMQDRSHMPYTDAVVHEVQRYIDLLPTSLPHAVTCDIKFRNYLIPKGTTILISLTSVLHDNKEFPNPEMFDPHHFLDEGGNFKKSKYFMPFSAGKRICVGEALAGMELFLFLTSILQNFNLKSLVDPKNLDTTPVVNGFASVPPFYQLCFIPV
In short: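 Enzyme-substrate mix preincubated with compound 10 min at room temperature; reaction started with NADPH regeneration solution, 1 h 37C. Luminescent luciferin product read after 20 min detection reagent.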

[4] = biological target: Voltage-gated inwardly rectifying potassium channel KCNH2 (Homo sapiens) (UniProt Q12809); assay: Human Ether-a-go-go-Related Gene (hERG) channel small molecule antagonists: fluorescence cell-based qHTS assay (AID 1671200); further: nearly all actives have a fitted effect of over 50% in size; further: potency means the concentration at half of the fitted maximal effect;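 on activity change, negative = inhibition: hERG-expressing U2OS cells given a thallium stimulus after FluxOR II dye loading; series mostly up to about 77 µM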
Voltage-gated inwardly rectifying potassium channel KCNH2 (Homo sapiens), sequence (Q12809 whole entry, looked up): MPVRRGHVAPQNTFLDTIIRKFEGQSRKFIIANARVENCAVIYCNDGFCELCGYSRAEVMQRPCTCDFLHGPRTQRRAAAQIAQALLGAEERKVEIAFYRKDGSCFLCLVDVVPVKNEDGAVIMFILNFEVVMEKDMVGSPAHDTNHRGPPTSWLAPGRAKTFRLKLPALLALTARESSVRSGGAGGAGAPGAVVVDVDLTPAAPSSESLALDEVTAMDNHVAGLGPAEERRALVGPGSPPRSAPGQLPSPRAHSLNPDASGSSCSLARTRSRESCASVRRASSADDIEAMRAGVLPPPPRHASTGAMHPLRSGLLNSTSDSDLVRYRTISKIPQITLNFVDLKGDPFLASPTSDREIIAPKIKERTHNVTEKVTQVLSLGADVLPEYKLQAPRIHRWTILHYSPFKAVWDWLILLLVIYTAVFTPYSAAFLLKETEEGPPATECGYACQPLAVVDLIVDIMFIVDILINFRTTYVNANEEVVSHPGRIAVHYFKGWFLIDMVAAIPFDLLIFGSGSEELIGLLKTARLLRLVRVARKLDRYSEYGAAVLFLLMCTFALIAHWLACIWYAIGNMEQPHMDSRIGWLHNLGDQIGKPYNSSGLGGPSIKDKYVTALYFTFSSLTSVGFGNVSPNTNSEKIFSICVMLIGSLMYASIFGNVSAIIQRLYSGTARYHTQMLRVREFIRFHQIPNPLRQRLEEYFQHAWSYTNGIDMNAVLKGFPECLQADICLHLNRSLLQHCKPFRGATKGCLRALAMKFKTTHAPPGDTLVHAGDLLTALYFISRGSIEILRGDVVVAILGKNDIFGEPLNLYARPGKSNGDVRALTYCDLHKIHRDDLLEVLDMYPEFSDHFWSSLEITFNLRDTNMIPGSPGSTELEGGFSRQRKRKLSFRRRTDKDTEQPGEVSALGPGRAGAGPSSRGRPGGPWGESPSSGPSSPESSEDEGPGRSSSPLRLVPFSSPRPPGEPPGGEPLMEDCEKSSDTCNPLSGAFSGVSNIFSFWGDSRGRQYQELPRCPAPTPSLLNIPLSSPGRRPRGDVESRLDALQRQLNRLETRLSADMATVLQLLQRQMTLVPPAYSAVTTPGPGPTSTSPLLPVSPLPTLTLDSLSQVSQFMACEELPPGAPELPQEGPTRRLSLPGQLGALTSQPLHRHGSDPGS
In short: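 First, 1000 cells per well are seeded and cultured overnight at 37 C. Next, FluxOR II dye is loaded for 1 h at room temperature, protected from light. After 10 more minutes, stimulus is added and fluorescence is read.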

[5] = biological target: Cytochrome P450 3A4 (Homo sapiens) (UniProt P08684); assay: Cytochrome P450 Family 3 Subfamily A Member 4 (CYP3A4) small molecule antagonists: luciferase reporter qHTS assay (AID 1671201); further: series mostly up to about 120 µM; nearly all actives have a fitted effect of over 50% in size
Cytochrome P450 3A4 (Homo sapiens), sequence (P08684 whole entry, looked up): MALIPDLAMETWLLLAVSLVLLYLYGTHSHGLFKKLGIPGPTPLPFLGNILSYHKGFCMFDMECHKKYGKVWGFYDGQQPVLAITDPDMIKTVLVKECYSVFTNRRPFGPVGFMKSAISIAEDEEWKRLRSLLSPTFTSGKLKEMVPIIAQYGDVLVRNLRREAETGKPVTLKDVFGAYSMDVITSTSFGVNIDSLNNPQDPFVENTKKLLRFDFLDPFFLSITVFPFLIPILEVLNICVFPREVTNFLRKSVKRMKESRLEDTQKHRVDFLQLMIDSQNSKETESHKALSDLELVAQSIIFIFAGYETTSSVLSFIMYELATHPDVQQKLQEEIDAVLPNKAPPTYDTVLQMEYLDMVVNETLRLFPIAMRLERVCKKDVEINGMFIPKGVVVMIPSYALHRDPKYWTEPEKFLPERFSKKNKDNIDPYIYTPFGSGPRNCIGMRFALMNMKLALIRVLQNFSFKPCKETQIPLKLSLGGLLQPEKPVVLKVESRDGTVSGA
In short: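 Enzyme and proluciferin substrate are mixed with test chemicals for 10 min, then NADPH regeneration system drives turnover for 1 h at room temperature. A detection reagent halts the reaction; luminescence after 20 min gives relative activity.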

[6] = biological target: Cytochrome P450 1A2 (Homo sapiens) (UniProt P05177); assay: Cytochrome P450 Family 1 Subfamily A Member 2 (CYP1A2) small molecule antagonists: luciferase reporter qHTS assay (AID 1671199); further: nearly all actives have a fitted effect of over 50% in size; further: potency means the concentration at half of the fitted maximal effect; on activity change, negative = inhibition: series mostly up to about 120 µM
Cytochrome P450 1A2 (Homo sapiens), sequence (P05177 whole entry, looked up): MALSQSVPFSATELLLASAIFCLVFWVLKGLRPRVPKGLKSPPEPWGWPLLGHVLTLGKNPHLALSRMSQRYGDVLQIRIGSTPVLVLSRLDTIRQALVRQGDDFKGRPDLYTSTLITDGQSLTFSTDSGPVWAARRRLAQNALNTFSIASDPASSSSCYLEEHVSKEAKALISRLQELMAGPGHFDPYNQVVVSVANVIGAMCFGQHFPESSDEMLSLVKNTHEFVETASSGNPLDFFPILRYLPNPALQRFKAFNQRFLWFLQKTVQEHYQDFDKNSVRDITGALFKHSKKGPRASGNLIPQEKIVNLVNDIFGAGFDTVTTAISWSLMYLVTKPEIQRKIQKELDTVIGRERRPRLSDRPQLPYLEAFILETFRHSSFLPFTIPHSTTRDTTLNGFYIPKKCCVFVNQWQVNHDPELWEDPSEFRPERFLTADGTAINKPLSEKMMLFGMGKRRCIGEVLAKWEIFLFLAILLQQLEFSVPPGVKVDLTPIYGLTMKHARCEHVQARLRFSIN
In short: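 Compounds were incubated with CYP1A2 and a luminogenic proluciferin substrate for 10 min at room temperature before the reaction was started with NADPH regeneration solution. After 1 h, detection reagent was added and light output, proportional to CYP activity, was recorded.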
On the % scale 0 is the no-effect control and ±100 the full control effect.

COC(=O)[C@@H](N)Cc1ccc(O)c(O)c1
inactive: Potency [1] | Potency [2] | Potency [3] | Potency [4] | Potency [5]

O=C(O)CNC(=O)c1ccc([N+](=O)[O-])cc1
inactive: Potency [1] | Potency [2] | Potency [3] | Potency [6] | Potency [4] | Potency [5]

O=c1cc(-c2ccccc2)oc2ccccc12
active: Potency [2] 31.7 µM and 7.92 µM | Potency [3] 17.8 µM and 15.4 µM | Potency [6] 317 nM and 477 nM
inactive: Potency [1] | Potency [4] | Potency [5]

CC(C)NCC(O)c1ccc(NS(C)(=O)=O)cc1 (stereo not given)
inactive: Potency [2] | Potency [3] | Potency [6] | Potency [5]
active: Potency [1] 36 µM | Potency [4] 22.1 µM

COC(=O)c1c(Cl)c(Cl)c(C(=O)OC)c(Cl)c1Cl
inactive and 31.7 µM (active): Potency [1]
active: Potency [2] 28.3 µM and 15.9 µM | Potency [6] 317 nM and 154 nM
inactive: Potency [3] | Potency [5]

CCN1CCC[C@H]1CNC(=O)c1cc(S(N)(=O)=O)ccc1OC
active: Potency [1] 15.5 µM
inactive: Potency [2] | Potency [3] | Potency [6] | Potency [5]

NC(=O)Nc1ccccc1
inactive: Potency [1] | Potency [2] | Potency [3] | Potency [6] | Potency [5]

Nc1ccccc1S(=O)(=O)O
inactive: Potency [1] | Potency [2] | Potency [6] | Potency [4] | Potency [5]

CC(=O)CC(C)C
inactive: Potency [1] | Potency [2] | Potency [3] | Potency [4] | Potency [5]

N#Cc1ccc(C2CCCc3cncn32)cc1 (stereo not given)
inactive: Potency [6]
active: Potency [1] 12.7 µM | Potency [2] 12.7 µM

Cc1ccc(C#N)cc1
inactive: Potency [1] | Potency [6] | Potency [4] | Potency [5]
active: Potency [2] 34.4 µM

CCc1nccnc1CC
inactive: activity change, negative = inhibition [1] -14% [at 23.6 µM] | Potency [2] | Potency [6] | activity change, negative = inhibition [4] -2.32% [at 15.8 µM] | activity change, negative = inhibition [5] 8.66% [at 23.6 µM]

CC/C=C\CC/C=C/CO
inactive: Potency [1] | Potency [2] | Potency [3] | Potency [5]

C=CCOCC(CC)(CO)COCC=C
inactive: Potency [1] | Potency [4]
active: Potency [2] 3.99 µM | Potency [6] 28.3 µM

COC(=O)CCSCCC(=O)OC
inactive: Potency [1] | Potency [2] | Potency [3] | Potency [4] | Potency [5]

CCC(C)S (stereo not given)
inactive: activity change, negative = inhibition [1] -10.7% [at 4.07 µM] | activity change, negative = inhibition [2] 8.24% [at 4.07 µM] | activity change, negative = inhibition [3] -9.04% [at 4.07 µM] | activity change, negative = inhibition [4] 1.71% [at 2.72 µM] | activity change, negative = inhibition [5] 2.72% [at 4.07 µM]

CC(=O)OCC(=O)[C@@]1(O)CC[C@H]2[C@@H]3CCC4=CC(=O)CC[C@]4(C)[C@H]3C(=O)C[C@@]21C
active: Potency [1] 2.45 µM
inactive: Potency [2] | Potency [6] | Potency [4] | Potency [5]

CCO[Si](CCC1CCC2OC2C1)(OCC)OCC (stereo not given)
inactive: Potency [1] | Potency [2] | Potency [3] | Potency [4] | Potency [5]

COC(=O)c1cc(C(=O)OC)cc(S(=O)(=O)O)c1
inactive: Potency [1] | Potency [2] | Potency [3] | Potency [4] | Potency [5]

Cc1cccc(C)c1NC(=O)C(C)N (stereo not given)
inactive: Potency [1] | Potency [2] | Potency [6] | Potency [4] | Potency [5]

CC(C)NCCCC1(C(N)=O)c2ccccc2-c2ccccc21
inactive: Potency [2] | Potency [6] | Potency [4]
active: Potency [1] 2.45 µM

CC(C)NC(=O)NC(C)C
inactive: Potency [1] | Potency [2] | Potency [6] | Potency [4] | Potency [5]

CCn1ccnc1CC1COc2ccccc2O1 (stereo not given)
active: Potency [1] 0.776 µM | Potency [2] 4.9 µM
inactive: Potency [3] | Potency [4] | Potency [5]

CCOC(=O)[C@H](CCc1ccccc1)N[C@@H](C)C(=O)N1[C@H](C(=O)O)C[C@@H]2CCC[C@@H]21
inactive: Potency [1] | Potency [2] | Potency [6] | Potency [4]

N=C(N)c1ccc2cc(OC(=O)c3ccc(N=C(N)N)cc3)ccc2c1
inactive: Potency [1] | Potency [2] | Potency [6] | Potency [4] | Potency [5]

CCOC(=O)c1ccc(C)cc1
inactive: Potency [1] | Potency [2] | Potency [6] | Potency [4] | Potency [5]

CN1CCN(c2cc3c(cc2F)c(=O)c(C(=O)O)cn3-c2ccc(F)cc2)CC1
inactive: Potency [1] | Potency [2] | Potency [6] | Potency [4] | Potency [5]

COc1cc(C(=O)N2CCCCCCC2)cc(OC)c1OC
inactive: Potency [1] | Potency [6] | Potency [4]
active: Potency [2] 21.9 µM

O=C(O)CCCl
inactive: Potency [1] | Potency [2] | Potency [3] | Potency [5]

CCCCCCCCCCCCN(CCCCCCCCCCCC)CCCCCCCCCCCC
inactive: Potency [1] | Potency [2] | Potency [3] | Potency [4] | Potency [5]

COc1ccccc1OCC(O)CN1CCN(CC(=O)Nc2c(C)cccc2C)CC1 (stereo not given)
active: Potency [1] 13.8 µM
inactive: Potency [2] | Potency [6] | Potency [4]

CC(=O)CC(C)(C)C1CCCCC1
inactive: Potency [1] | Potency [2] | Potency [3] | Potency [4] | Potency [5]

OC1CCCCC1c1ccccc1 (stereo not given)
active: Potency [2] 79.6 µM
inactive: Potency [1] | Potency [6] | Potency [4] | Potency [5]

O=C(c1ccccc1)C1CCCCC1
active: Potency [2] 71 µM | Potency [6] 44.8 µM
inactive: Potency [1] | Potency [4] | Potency [5]

CC(C)=CCCC(C)CC(=O)O (stereo not given)
inactive: Potency [1] | Potency [5]
active: Potency [2] 35.6 µM | Potency [3] 63.3 µM

O=C(O)Cc1ccc(CCNS(=O)(=O)c2ccc(Cl)cc2)cc1
inactive: Potency [1] | Potency [2] | Potency [6] | Potency [4] | Potency [5]

CCOC(=O)Nc1ccc(NCc2ccc(F)cc2)nc1N
active: Potency [1] 3.09 µM | Potency [2] 11 µM
inactive: Potency [6]

CC(C)(O)C(=O)c1ccccc1
inactive: Potency [1] | Potency [3] | Potency [5]
active: Potency [2] 39.9 µM
